Results as given in the OligoGym collection.
Note: reference of the scale not given here.

Each sequence was assayed against IL7 (assay: pooled miR-30 sensor sort-seq; sequence = guide strand). Conditions: shRNA.
With TAAAGATTTATTTTCTTCCAAA the sensor-assay potency score (higher = more potent) was -1.11. In the case of TATCTCTTGTAATAGTCTCTTT, the sensor-assay potency score (higher = more potent) is reported as -0.557. In the case of TTTTCTTCCAAACTCTTTGTTG, the sensor-assay potency score (higher = more potent) is reported as -0.54. TTTATTTTCTTCCAAACTCTTT gave a sensor-assay potency score (higher = more potent) of -0.524. In the case of TTCCTTATTAGCATCACAGATA, the sensor-assay potency score (higher = more potent) is reported as -0.731. TTGTAATAGTCTCTTTAGGAAA showed a sensor-assay potency score (higher = more potent) of -1.6. With TATCACAATCAGATGATGCTAC the sensor-assay potency score (higher = more potent) was 0.423. TAGGAAACACAAGTCATTCAGT gave a sensor-assay potency score (higher = more potent) of 0.00202. Work on TATTATTGCAACTGATACCTTA yielded a sensor-assay potency score (higher = more potent) of -0.0538. With TAGCATCACAGATATGTCTTTT the sensor-assay potency score (higher = more potent) was -0.445. TTGTTTGTATTCATCTTCTAGT gave a sensor-assay potency score (higher = more potent) of -0.373.

Each sequence was assayed against ILDR2 in the same assay as above. Conditions: shRNA.
In the case of TTCTCTTGCTGAGAGATTGGGC, the sensor-assay potency score (higher = more potent) is reported as -0.528. Work on TCTGCATCATGAACAATCGTGA yielded a sensor-assay potency score (higher = more potent) of -0.116. Work on TGAACAATCGTGATCTCTCTGC yielded a sensor-assay potency score (higher = more potent) of -0.125. Sequence TTGAAGCTACTACTCGAACAGT has a sensor-assay potency score (higher = more potent) of -0.815. With TAGGACTTGAACTTCCACTGCA the sensor-assay potency score (higher = more potent) was 0.867. TAGTACAGGACCTTCATGGAGT showed a sensor-assay potency score (higher = more potent) of 0.283. TACAGTAATAGAGTCCGCTGTC gave a sensor-assay potency score (higher = more potent) of 0.133. For TACTACTCGAACAGTCCTCCTG, the sensor-assay potency score (higher = more potent) was 0.188. TAATACAGTAATAGAGTCCGCT gave a sensor-assay potency score (higher = more potent) of 0.505. For TGAACTTCCACTGCACAACTGC, the sensor-assay potency score (higher = more potent) was -0.265. With TTATATCTGCCTCTCATCCTTC the sensor-assay potency score (higher = more potent) was -0.505. Sequence TTGTCGGGCACTGTGACCTGAA has a sensor-assay potency score (higher = more potent) of -0.304.

Each sequence was assayed against IMMP2L in the same assay as above. Conditions: shRNA.
With TAATGATCTTCTGTTCTGGGTT the sensor-assay potency score (higher = more potent) was -0.0559. For TTCAAAGAAGGCTGCATCGATG, the sensor-assay potency score (higher = more potent) was -1.29. With TTCAAGAGCAATCACTCTCTTA the sensor-assay potency score (higher = more potent) was -0.135. Sequence AATGATACAATGTCACCACGGT has a sensor-assay potency score (higher = more potent) of 0.432. With TTGATGTATCTTTTCACCCACC the sensor-assay potency score (higher = more potent) was -0.733. TCAAAATTCCTCACTTTCCAGT showed a sensor-assay potency score (higher = more potent) of -0.183. TAAATATTTCTCGCACAGCATC gave a sensor-assay potency score (higher = more potent) of -1.39. Sequence TCTACTCTTGCCACACAGGCGA has a sensor-assay potency score (higher = more potent) of -0.683. With TTCAAAAGCACCACATCAGATG the sensor-assay potency score (higher = more potent) was -0.957. In the case of ATCGATGCTCCTTCTACTCTTG, the sensor-assay potency score (higher = more potent) is reported as -0.658. Work on TATGGTTCTGACAATATCTCCT yielded a sensor-assay potency score (higher = more potent) of 0.439. For TCTTAATGATCTTCTGTTCTGG, the sensor-assay potency score (higher = more potent) was 0.00439.

What follows are sequences tested against INF2 in the same assay as above. Conditions: shRNA.
For TTCATGACAATGCTGAAGCGGT, the sensor-assay potency score (higher = more potent) was -0.245. TAGCTCAAACACCTGCTTCTTC was tested, and the sensor-assay potency score (higher = more potent) was -0.118. TAGAGTTGTGCTCACGTGCCAC gave a sensor-assay potency score (higher = more potent) of -0.638. In the case of TCAGTGGTTAGGACATCGCTGG, the sensor-assay potency score (higher = more potent) is reported as -0.678. Sequence TTCAATCTCGTGCTTCTCGGGA has a sensor-assay potency score (higher = more potent) of -0.3.
